# HPGD block: HPGD (human) dehydrogenase inhibition; AID 894; 4.3% of 150,000 active; Potency, µM, inactives show at the top dose activity change, negative = inhibition, hits mostly inhibitors; purified HPGD, NADH fluorescence kinetic, PGE2 substrate; active = well fitted inhibition curve with a large enough effect, not every such curve was filed as active; inconclusive = small, poorly fitted or top-dose-only effect, or another doubt; inactive = no such curve, though single readings can be large or run the other way; note: potency is the fitted concentration of half-maximal effect; % is set by controls: 0 for no effect and ±100 for the full control effect
#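 NADH formation kinetics: reaction with 30 uM PGE2 and 1 mM NAD+ (final), 20 nM enzyme, Tris-HCl pH 8 with Tween 20, after 15 min compound preincubation at room temperature. Fluorescence change, last versus first of five reads.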
# HTT ATP protect: cytoprotection in Huntington HTT-Q103 PC12 cell model; PC12 HTT-Q103 induced, cytoprotection, ATP luminescence, 40 h; Potency, µM (highest dose often 56.4 µM), for inactives: cytoprotection (ATP increase), most hits filed as activators; 0.14% of 230,000 active; AID 1471; note: potency is the fitted concentration of half-maximal effect; % of control where 0% means no effect; nearly all actives have a fitted effect of over 45% in size
#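 Quantitative HTS on tebufenozide-induced (100 nM) PC12 cells expressing HTTQ103 exon 1–GFP; compounds tested as a concentration series; survival measured via cellular ATP.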
# HttQ103 aggreg: mutant huntingtin aggregation inhibition; PC12 HttQ103-GFP aggregates, Acumen cytometry, 40 h; Potency, µM (titrated, usually from 46.1 µM), for the others: top-dose activity change, negative = inhibition, usual class: inhibitors; 1.1% of 220,000 active; note: potency is the fitted concentration of half-maximal effect; % is set by controls: 0 for no effect and ±100 for the full control effect; nearly all actives have a fitted effect of over 60% in size
#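 Ecdysone-promoter PC12 model expressing HTT exon 1 Q103 fused to GFP, induced by tebufenozide at 100 nM final. Compounds titrated; aggregates sized 1–25 µm scored on a 488 nm laser cytometer.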
# IMPase Li inh: membrane-permeable IMPase blocker, potentiated with lithium | CHO-M1 cells, IP1 TR-FRET (IP-One), carbachol + lithium | Potency, µM (doses to about 59.4 µM), for inactives: at the highest dose activity, negative = IMPase inhibition, actives largely listed as inhibitors | 0.35% of 210,000 active | AID 1457;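 note: IP1 builds up when IMPase is blocked and the TR-FRET signal falls; potency is the fitted concentration of half-maximal effect; plate controls were basal vehicle for no effect and high inhibitor control for full effect; nearly all actives have a fitted effect of over 50% in size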
#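 CHO-M1, 2000 cells/well, 16–30 h culture; cpd + low Li+, 30 min 37C; lysis with d2-IP1/Eu-anti-IP1 Ab, 10 min RT; TR-FRET 665/620 ratio and 620 channel; AC50 via Hill.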
# ALDH1A1 inh: blocks purified human ALDH1A1 activity; P00352; Purified ALDH1A1, NADH fluorescence, propionaldehyde substrate; Potency, µM (highest dose often 75.3 µM), for inactives: at the top dose activity, negative = inhibition, hits mostly inhibitors; 7.3% of 220,000 active; active = well fitted inhibition curve with a large enough effect, not every such curve was filed as active; inconclusive = small, poorly fitted or top-dose-only effect, or another doubt; inactive = no such curve, though single readings can be large or run the other way;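 note: potency is the fitted concentration of half-maximal effect; plate controls were no enzyme wells and a reference inhibitor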
# Target sequence (P00352 whole entry, looked up): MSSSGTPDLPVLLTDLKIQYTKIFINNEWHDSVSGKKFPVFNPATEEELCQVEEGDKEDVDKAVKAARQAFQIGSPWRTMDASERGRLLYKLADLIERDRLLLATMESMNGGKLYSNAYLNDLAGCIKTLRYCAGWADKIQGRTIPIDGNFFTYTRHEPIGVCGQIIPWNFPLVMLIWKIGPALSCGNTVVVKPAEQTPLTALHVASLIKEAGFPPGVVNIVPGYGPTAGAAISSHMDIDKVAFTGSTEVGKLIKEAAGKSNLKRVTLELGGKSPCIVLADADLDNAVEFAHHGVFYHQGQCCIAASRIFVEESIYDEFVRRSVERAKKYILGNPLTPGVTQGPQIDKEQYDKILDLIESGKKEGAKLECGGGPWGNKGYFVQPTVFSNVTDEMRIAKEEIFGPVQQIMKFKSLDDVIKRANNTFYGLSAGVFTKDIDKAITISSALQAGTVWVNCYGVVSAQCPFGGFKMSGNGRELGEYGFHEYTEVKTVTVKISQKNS
# IMPase cell inh: cell-permeable inhibitors of inositol monophosphatase (IMPase) | 120,000 tested, under 10 active | P97697 | inhibition (IP1 accumulation), % at 46.1 µM | CHO-M1 cells, IP1 accumulation, HTRF TR-FRET ratio; active = well fitted curve in the direction sought with a large enough effect in the signal ratio, not every such curve was filed as active; inconclusive = small, poorly fitted or top-dose-only effect, or a change in a side signal; inactive = no such curve, though single readings can be large or run the other way; the % refers to the signal ratio;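 note: cells stimulated with carbachol in lithium chloride buffer; plate controls were DMSO basal wells for no effect and reference inhibitor wells for full effect; higher means more IMPase inhibition seen as more IP1 and lower FRET ratio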
#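 CHO-M1, 2000 cells/well, cultured 16–30 h; cpd up to 46 uM; carbachol (50 uM solution, stimulation buffer w/ 50 mM LiCl, pH 7.4), 30 min 37C; IP-One TR-FRET, 10 min RT; Ex 320/Em 665, 620; Hill-fit AC50.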
# * = called active by the depositor; ? = inconclusive; · = no result shown; [ ] = another dose, or the depositor's remark. Shown are actives, neighbours in structure and some others; about 9.4% of the full set was active somewhere. Unless noted, calls come from the whole dose curve; as a rule, active = well fitted curve in the direction sought with a large enough effect; inconclusive = small, poorly fitted or top-dose-only effect, or another doubt; inactive = no such curve, though single readings can be large; an effect the other way counts as inactive or inconclusive.
SMILES,HPGD block,HTT ATP protect,HttQ103 aggreg,IMPase Li inh,ALDH1A1 inh,IMPase cell inh
COc1ccc(CC(=O)OCC(=O)Nc2ccc(N3CCOCC3)cc2)cc1,·,5.3%[10 µM],16.3%[9.22 µM],·,25.1µM*,·
CC(SCC(=O)NC(C)C1CC2CCC1C2)C(=O)O (configuration not stated),-8.2%,0.891µM*,16.0%,0.5%,-8.2%,·
O=C(CN1CCC(c2nc3ccccc3[nH]2)CC1)Nc1ccc2c(c1)OCO2,-8.4%,-2.1%,4.1%,12.2%[38.3 µM],4.4%,14.8
O=C(Nc1ccc2nn(-c3ccccc3)nc2c1)c1ccc(-c2cccc(Cl)c2)o1,·,·,·,·,·,-6.0
O=C(CCCNS(=O)(=O)c1cccc2nsnc12)NCc1ccccc1,·,-8.0%,9.4%,·,5.01µM*,5.8
C=CCn1c(SCC(=O)N2CCCC2)nc2cc(C(=O)NCC3CCCO3)ccc2c1=O (configuration not stated),?,-16.8%[0.074 µM],2.4%,12.5%[38.3 µM],?,-4.0
CN(Cc1ccco1)c1ncnc2ccc(-c3ccccc3C(F)(F)F)cc12,·,2.1%,·,20.3%,-9.0%,·
O=C(O)CSc1ccc(Oc2ccc(SCC(=O)O)cc2)cc1,·,-23.6%[10 µM],-29.5%[9.22 µM],3.6%,12.6µM*,·
CCOC(=O)c1c(NC(=O)CCCC(=O)O)sc2c1CCC2,·,-3.0%[10 µM],-6.8%[9.22 µM],1.7%,-0.2%,·
O=C(CSc1nccc(=O)[nH]1)N1N=C2/C(=C/c3ccco3)CCCC2C1c1ccco1 (configuration not stated),·,2.3%,4.4%,9.4%,14.1µM*,·
C(=N\Nc1nc2ccccc2[nH]1)/c1ccccn1,·,-198.6%,7.08µM*,19.5%,4.5%,·
COC(=O)c1ccc(C(NC(=O)OCc2ccccc2)/C(I)=C/[C@@H](C)C(=O)NCc2ccc(C)o2)cc1 (some centres not stated),-27.1%,5.9%,·,7.3%,28.2µM*,·
CC(=O)Nc1sc2c(c1C#N)CCCC2,-8.7%,-7.6%,8.6%,-11.7%[38.3 µM],-2.8%,5.8
CC(=O)c1ccc(NC(=O)c2cnn3ccccc23)cc1,?,-119.9%,-19.9%,0.3%[38.3 µM],12.6µM*,-7.4
Nc1nc(CC(=O)O)cs1,-5.6%,1.2%,·,3.3%,-13.5%,·
O=C1CC(c2ccc(Cl)cc2)Sc2nc(-c3ccc(F)cc3)nn21 (configuration not stated),·,·,·,·,·,5.7
CCCCn1cnc2c(sc3nc4c(cc32)CSC(C)(C)C4)c1=O,-17.0%,-8.8%[10 µM],2.2%,-27.6%,1.12µM*,·
O=C(c1cc(-c2ccccc2O)on1)N1CCc2ccccc2C1,?,1.1%,7.0%,28.4%[38.3 µM],?,3.6
Cc1ccc(C)c(NC(=O)c2cnn3ccccc23)c1,-9.6%,-103.4%,12.6µM*,0.0%[38.3 µM],-1.6%,-6.2
CCC(CC)C(=O)N1c2ccccc2C(C)(c2ccccc2)CC1(C)C (configuration not stated),·,·,·,·,·,-1.7
Cc1cnc(C(=O)OCC(=O)N2c3ccccc3NC(=O)C2(C)C)cn1,-7.4%,-2.8%,-3.8%,1.4%[38.3 µM],6.6%,0.6
Cc1ccc(-c2cc(-c3ccccc3C)[nH]n2)c(O)c1,10µM*,4.4%[1.9 µM],-2.5%,24.3%,0.7%,9.7
S=c1nc[nH]c2nc[nH]c12,?,-144.9%,·,10.6%,7.94µM*,·

# High-throughput results (PubChem)
